Results filed as inconclusive are left out. Values without a mark were called inactive. The source made the active and inactive calls. Calls follow the shape of the dose curve; as a rule, active = well fitted cell-killing curve with a large enough effect; inconclusive = small, poorly fitted or top-dose-only effect, or effect the other way; inactive = no such curve, though single readings can be large or run the other way.
Experiment: Quantitative highthroughput screen to assess conditional lethalithy of NOMO1 cells grown in Human Plasma-Like Medium with dialyzed fetal bovine serum (HPLM+ds) (AID 1963878); also: nearly all actives have a fitted effect of over 35% in size
Conditions: NOMO1 AML cells in HPLM+ds, CellTiter-Glo viability, 48 h; series mostly up to 45.8 µM; viability: at the top concentration
Text: Assay Provider: Jason Cantor Ph.D.
Department of Biochemistry
University of Wisconsin-Madison, Madison, WI, USA
Chemical screening studies have identified drug sensitivities across hundreds of cancer cell lines but most putative therapeutics fail to translate. Discovery and development of drug candidates in models that more accurately reflect nutrient levels in human blood is a major challenge. Here we performed high-throughput screens in conventional versus Human Plasma-Like Medium (HPLM) to identify compounds that were "missed" when screening using the artificial culture condition. Sets of conditional anticancer compounds spanned phases of clinical development and included non-oncology drugs were assessed. […] We also traced conditional phenotypes for several chemotherapeutics to availability of HPLM-specific metabolites and confirmed others for compounds whose reported targets are encoded by nonessential genes. Our findings establish generalizable strategies for exploiting conditional lethality in HPLM to reveal therapeutic candidates and mechanisms of action in cancer cells.
Described herein are the results of each viability screens against three cell lines: NOMO1 (an acute myeloid leukemia cell line); P12-Ichikawa (a T-cell acute lymphoblastic leukemia); and SEM (a B-cell ALL). Each assay was screened using 3 different cell culture media: homemade human plasma-Like medium with 10% dialyzed fetal bovine serum (HPLM+ds); RPMI1640 with 10% untreated FBS and 5mM glucose (RPMI+s); and RPMI1640 with 10% dialyzed fetal bovine serum and 5 mM glucose (RPMI+ds).
PROTOCOL TABLE (as described by Inglese J, Shamu CE and Guy RK. 2007)
SEQUENCE No. (e.g., 1, 2, 3, etc.); […] (e.g., Cells, Incubation, Reagent, etc.); VALUE and DESCRIPTION.
1; Cells; 5 uL; white, solid bottom 1536-well Greiner assay plate.
2; Compounds; 23 nL; Kalypsis pin tool (Wako USA) equipped with a 1536-well pin head to transfer to the assay plates.
3; Incubation; 48 hours; 37C incubation.
4; Reagent; 3 uL; CellTiter Glo (Promega).
5; Incubation; 5 min, room temperature
6; Detection; Luminescence, Viewlux PerkinElmer.
NOTES (numbers refer to Sequence numbers above)
1. Briefly, 5 ul of cell reagent was dispensed using a Multidrop Combi Dispenser. The NOMO1 and SEM cells were plated at 500 cells/well and the P12-Ichikawa line at 1000 cells/well.
2. After seeding the cells, 23 nL of MIPE 4.1 library compounds (in DMSO) were added to each plate using a Kalypsys 1536 Pintool dispenser. Bortezomib at final concentration of […] and DMSO were added to each plate as positive and negative controls respectively. For each screen, MIPE 4.1 compounds were added over an eleven-point concentration range […] in 3-fold dilutions.
3. Each plate was covered with a stainless steel gasketed lid to prevent evaporation and incubated for 48 hour at 37C, 95% relative humidity, and 5% CO2.
4-5. Three microliter CellTilter-GloTM luminescent substrate mix (Promega) reagent was added to the assay plate and incubated at room temperature for 5 min.
6. The luminescence signal was measured using a ViewLux (PerkinElmer) multiplate reader with a 2 second exposure time per plate. Data for each compound were normalized as percent viability such that measurements for DMSO and the empty well controls in each plate were defined as 100% and 0%, respectively.
Potency is read from the fitted curve at half-maximal effect.

Structure (SMILES)	Potency	viability [%]
NC1=NC(=O)N2CC12 (stereo not given)	4.18 µM (active)	–
COc1ccc(C(=O)c2c(C)n(CCN3CCOCC3)c3ccccc23)cc1	–	87.4
CC[C@@H]1[C@@H](C)O[C@@](O)([C@@H](C)[C@H](O)[C@H](C)[C@H]2OC(=O)C=CC=C[C@@H](C)[C@@H]([C@@H](C)[C@@H](O)[C@H](C)[C@@]3(O)C[C@H](O[C@H]4C[C@H](O)[C@H](O)[C@H](C)O4)[C@H](CC)[C@@H](C)O3)OC(=O)C=CC=C[C@@H]2C)C[C@H]1O[C@H]1C[C@H](O)[C@H](O)[C@H](C)O1	2.96 µM (active)	–
CN(C)CCN(C)CCc1ccc(Cl)c(Cl)c1	–	93.5
C[C@@]12OC(=O)[C@]1([C@@H](O)[C@@H]1C=CCCC1)NC(=O)[C@H]2CCCl	0.166 µM (active)	–
C[C@](O)(CS(=O)(=O)c1ccc(F)cc1)C(=O)Nc1ccc(C#N)c(C(F)(F)F)c1	–	114
CCOP(=O)(OCC)C(C)NC(=O)N(CCCl)N=O (stereo not given)	–	117
Fc1ccc(C(OCCN2CCN(CCCc3ccccc3)CC2)c2ccc(F)cc2)cc1	20.9 µM (active)	–
CC(=O)N(C)c1cccc(-c2ccnc3c(C(=O)c4cccs4)cnn23)c1	–	99.8
Cc1ncc(OC[C@@]2(c3cccc(F)c3)C[C@H]2C(=O)Nc2ccc(F)cn2)c(C)n1	–	98
CC(=Cc1csc(C)n1)[C@@H]1C[C@H]2O[C@]2(C)CCC[C@H](C)[C@@H](O)[C@@H](C)C(=O)C(C)(C)[C@@H](O)CC(=O)O1	–	27.6
CC(C)(O)C=CC(=O)[C@](C)(O)[C@H]1[C@H](O)C[C@]2(C)[C@@H]3CC=C4[C@@H](C=C(O)C(=O)C4(C)C)[C@]3(C)C(=O)C[C@@]12C	0.209 µM (active)	–
O=C(O)CNC(=O)c1c(O)c2ccccc2n(Cc2ccccc2)c1=O	–	100
CC(=O)Nc1ccc(OC[C@](C)(O)C(=O)Nc2ccc([N+](=O)[O-])c(C(F)(F)F)c2)cc1	–	95.2
CC(C)CC(N(C)C)C1(c2ccc(Cl)cc2)CCC1 (stereo not given)	–	91
COC[C@H]1OC(=O)c2coc3c2[C@@]1(C)C1=C(C3=O)[C@@H]2CC[C@H](O)[C@@]2(C)C[C@@H]1OC(C)=O	13.2 µM (active)	–
COc1cccc2c1[C@]13CCN(CC4CC4)[C@H](C2)[C@]1(OC)CCC(=O)C3	–	90.6
CC(C)(C)c1cc(C=C(C#N)C#N)cc(Br)c1O	–	84.4
CCNC(=O)CC1N=C(c2ccc(Cl)cc2)c2cc(OC)ccc2-n2c(C)nnc21 (stereo not given)	–	72.7
CNC(=O)c1ccc(N2C(=S)N(c3ccc(C#N)c(C(F)(F)F)c3)C(=O)C23CCC3)cc1F	–	110

Structure (SMILES)	Potency	viability [%]
N[C@@H](Cc1ccc(N(CCCl)CCCl)cc1)C(=O)O	7.43 µM (active)	–
COC1(CS(=O)c2ccccc2)CCN(CCc2c[nH]c3ccc(F)cc23)CC1 (stereo not given)	26.4 µM (active)	–
Cc1[nH]nc2ccc(-c3cncc(OC[C@@H](N)Cc4c[nH]c5ccccc45)c3)cc12	0.526 µM (active)	–
COc1ccc2c(c1)CN(C)CC2c1ccc(Cl)c(Cl)c1 (stereo not given)	3.32 µM (active)	–
CCOC(=O)c1c(C(C#N)=CN)c2ccc(Cl)c(Cl)c2n1C	–	112
C#CC1(O)CCC2C3CCC4=CC(=O)CCC4(C)C3CCC21C (stereo not given)	–	102
O=c1[nH]c2ccccc2n1CCCN1CCC(n2c(=O)[nH]c3cc(Cl)ccc32)CC1	–	78.3
COC1=CC(C)=C[C@@H](C)[C@@H](O)[C@@H](C)CC(C)=CC=C[C@H](OC)[C@H]([C@@H](C)[C@@H](O)[C@H](C)[C@@]2(O)C[C@@H](O)[C@H](C)[C@@H](C(C)C)O2)OC1=O	0.0662 µM (active)	–
Cn1cc(C2=C(c3cn(C4CCN(Cc5ccccn5)CC4)c4ccccc34)C(=O)NC2=O)c2ccccc21	–	115
CC(=Cc1csc(C)n1)[C@@H]1C[C@H]2O[C@@H]2CCC[C@H](C)[C@@H](O)[C@@H](C)C(=O)C(C)(C)[C@@H](O)CC(=O)O1	–	26.9
CN(C)[C@@H]1C(=O)C(C(N)=O)=C(O)[C@@]2(O)C(=O)C3=C(O)c4c(O)cccc4[C@@](C)(O)[C@H]3C[C@@H]12	–	105
COc1ccc2c(c1OC)CN1CCc3cc4c(cc3C1C2)OCO4 (stereo not given)	1.48 µM (active)	–
CN1CCN(C(=O)O[C@H]2c3nccnc3C(=O)N2c2ccc(Cl)cn2)CC1	–	94.8
O=C1CC[C@@]2(O)[C@H]3Cc4ccc(O)c5c4[C@@]2(CCN3CC2CC2)[C@H]1O5	9.35 µM (active)	–
CCCC(C)(COC(N)=O)COC(=O)NC(C)C (stereo not given)	–	108
C[C@]12COC(=O)C[C@@H]1CC[C@@H]1[C@H]2CC[C@@]2(C)[C@H]1CC[C@]2(C)O	–	82.9
C[C@@H]1[C@H](O)[C@@H](C)C=CC=CCCC=CC=CC=CC=C[C@H](O[C@H]2O[C@@H](C)[C@H](O)[C@@H](N)[C@@H]2O)CC2O[C@](O)(C[C@@H](O)[C@H](O)CC[C@@H](O)C[C@@H](O)C[C@@H](O)CC(=O)O[C@H]1C)C[C@H](O)[C@H]2C(=O)O	–	106
CCc1c(C(=O)C(N)=O)c2c(OCC(=O)O)cccc2n1Cc1ccccc1	–	102
C[C@@H]1CC[C@H]2[C@@H](C)C(=O)O[C@@H]3O[C@@]4(C)CC[C@H]1[C@]32OO4	–	102
C[C@@H]1C[C@@H]([C@H](O)CC2CC(=O)NC(=O)C2)C(=O)[C@@H](C)C1	1.18 µM (active)	–
